The full ranking holds about 33,000 sequences; the median of “E-score (-0.5 to 0.5)” is about -0.053, and the highest 2% start at about 0.37. This excerpt belongs to a sample that is enriched for the highest values.
Each sequence was assayed against Hap1 (UniProt P0CE41) (assay: PBM E-score (8-mer binding enrichment) (E-score (-0.5 to 0.5)); higher = stronger / more preferred TF binding). Details: protein concentration: 200 nM; construct: GST-DNA-binding domain.
Procedure: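 Universal 'all 10-mer' protein binding microarrays (Agilent AMADID 015681) probed with GST-tagged S. cerevisiae TFs (full-length or DBD) made by in vitro transcription/translation (PURExpress), about 100-200 nM. Bound TF was detected with fluorescent anti-GST. Each ungapped 8-mer (which stands for itself and its reverse complement) is scored by the PBM enrichment score (E-score), a modified Wilcoxon-Mann-Whitney statistic from -0.5 to +0.5, computed with the Universal PBM Analysis Suite. Scale: above 0.35 generally sequence-specific binding.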

Chain of UniProt P0CE41 (P0CE41 whole entry, the tested form may be a part): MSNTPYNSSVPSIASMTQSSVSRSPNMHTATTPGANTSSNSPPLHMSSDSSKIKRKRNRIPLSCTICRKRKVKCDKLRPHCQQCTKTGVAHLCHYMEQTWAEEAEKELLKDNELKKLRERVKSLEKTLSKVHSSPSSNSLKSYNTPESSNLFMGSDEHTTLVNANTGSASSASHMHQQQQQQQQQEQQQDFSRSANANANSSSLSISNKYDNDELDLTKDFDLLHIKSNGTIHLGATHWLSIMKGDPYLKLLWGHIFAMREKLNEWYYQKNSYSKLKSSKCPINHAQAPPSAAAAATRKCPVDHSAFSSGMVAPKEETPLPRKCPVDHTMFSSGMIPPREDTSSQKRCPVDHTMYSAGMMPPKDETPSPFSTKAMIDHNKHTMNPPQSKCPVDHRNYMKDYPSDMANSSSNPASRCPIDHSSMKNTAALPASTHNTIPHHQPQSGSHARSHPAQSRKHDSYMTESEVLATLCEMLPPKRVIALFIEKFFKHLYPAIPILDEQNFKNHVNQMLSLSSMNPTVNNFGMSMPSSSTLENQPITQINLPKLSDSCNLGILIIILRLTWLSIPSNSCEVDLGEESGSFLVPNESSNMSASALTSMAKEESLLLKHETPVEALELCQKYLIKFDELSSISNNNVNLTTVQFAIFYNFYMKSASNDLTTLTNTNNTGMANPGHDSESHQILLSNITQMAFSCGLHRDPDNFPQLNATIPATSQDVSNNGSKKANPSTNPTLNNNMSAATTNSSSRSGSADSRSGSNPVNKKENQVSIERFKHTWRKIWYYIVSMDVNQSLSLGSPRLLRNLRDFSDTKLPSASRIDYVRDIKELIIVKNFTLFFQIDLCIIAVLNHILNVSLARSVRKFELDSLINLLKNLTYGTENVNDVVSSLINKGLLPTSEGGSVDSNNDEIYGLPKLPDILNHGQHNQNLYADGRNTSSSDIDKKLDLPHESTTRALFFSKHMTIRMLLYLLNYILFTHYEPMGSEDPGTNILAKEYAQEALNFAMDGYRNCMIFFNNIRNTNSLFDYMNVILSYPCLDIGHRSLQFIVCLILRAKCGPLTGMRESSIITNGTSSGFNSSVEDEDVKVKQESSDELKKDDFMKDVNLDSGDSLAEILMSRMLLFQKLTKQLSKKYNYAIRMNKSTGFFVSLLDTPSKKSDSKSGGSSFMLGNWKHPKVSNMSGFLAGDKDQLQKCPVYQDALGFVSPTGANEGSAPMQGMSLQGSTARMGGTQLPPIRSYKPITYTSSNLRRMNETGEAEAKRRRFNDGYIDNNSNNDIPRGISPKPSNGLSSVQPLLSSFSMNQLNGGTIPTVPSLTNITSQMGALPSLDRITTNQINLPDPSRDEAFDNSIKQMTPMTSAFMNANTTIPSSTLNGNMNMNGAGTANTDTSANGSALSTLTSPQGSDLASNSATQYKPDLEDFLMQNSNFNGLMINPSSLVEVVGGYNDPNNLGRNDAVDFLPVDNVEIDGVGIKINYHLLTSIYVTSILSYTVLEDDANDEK

Sequence | PBM E-score
AATTCCCT | -0.106
AGGACTTA | 0.18
AATGGGGC | -0.188
TAGCCGGA | 0.407
ACATCTCT | -0.0976
CCGGACAG | 0.382
AGCGATAC | 0.065
AGGACGAC | -0.143
AGTTATCG | 0.382
AGGACTTC | -0.152
GTCAGTCA | -0.172
CAACAGCG | -0.0733
AATATCCG | 0.414
ATTTTCCC | 0.123
CCGGAAGC | 0.336
GCGACGGA | 0.258
CCCGAAAC | 0.208
ATCAGAGC | -0.0942
ACCGAGCA | 0.359
CGGTGAGC | 0.0638
AACGGGCG | 0.246
CATCCCGG | 0.312

Sequence | PBM E-score
AACTGCTT | -0.134
CTGGTAGA | -0.2
GTTCCGAA | 0.331
AACGCGCG | 0.13
ATGTGACG | -0.166
AACCGGGA | 0.193
CCGCCCGG | 0.411
CGGAGTTA | 0.494
AGCCGGAT | 0.418
AAAATCCG | 0.437
ACCTCGGA | 0.384
ATCATCGC | 0.0926
GCCAGTTA | -0.14
ATATTTCC | 0.427
AGGCCGAT | 0.327
CTGGTTTA | -0.309
ACCACACT | -0.0326
CTGCACTA | 0.0173
TAATCGGA | 0.317
CGTCCGAC | 0.302
ACGCCGGG | 0.306
GCGGTATA | 0.0943

Sequence | PBM E-score
ACCTCGGC | 0.377
CTACGATA | -0.179
AAGCCGGA | 0.413
ATCCGCAT | 0.289
CTTCCCAA | -0.197
AGCCGGCT | 0.25
ACACCGGT | 0.359
CCGGATAA | 0.435
CATGTCCG | 0.372
CGGAGAAG | 0.378
ACCGGACG | 0.421
GCGATAGA | 0.223
ATATGGAC | -0.0394
CCGTTCCA | 0.172
AACACCTG | -0.0827
ACCCTGTA | -0.0405
CGTCCGCC | 0.281
ACACTAGA | -0.095
ACCCCGAT | 0.416
CCCGAAAG | 0.298
TTACCGAA | 0.233
CATAGCCA | -0.139

Sequence | PBM E-score
CGGAAATC | 0.352
CTTCCGAA | 0.324
AACCGGAC | 0.369
AGGACCTA | 0.095
TCCGAACA | 0.381
AGCCTCCA | -0.219
TCCGGTAA | 0.442
CGGAGGAG | 0.284
AAAACGGG | 0.174
GTACCGGA | 0.393
ACTCTTGG | -0.22
AATTGCAC | -0.191
TGTCGAAA | -0.229
CGTGTACC | 0.11
ACGGACAA | 0.335
ACGGAACG | 0.195
CGGGGCCC | 0.258
AAAGCCGA | 0.426
GAGAGATC | -0.0834
AACCCCCA | -0.217
CTCACAGA | -0.242
ATATCCCG | 0.286

Sequence | PBM E-score
GGTGTGGA | -0.00568
CATAGGCG | -0.196
ATACCGTG | 0.0634
CCACCGGC | 0.233
ATTTCACA | -0.131
CGGAAAAC | 0.346
GACTCGGA | 0.405
CCGGATAG | 0.316
GGCCGCTA | 0.225
CTGTGTCC | -0.0361
CGGCGCTC | 0.23
TATGGTCA | -0.303
GATCGGAA | 0.325
ACGATAGA | -0.099
TACGGAAA | 0.316
GGGATTTA | 0.327
CTCCGCAC | 0.0685
CTCGTAGC | -0.117
TACCCGGA | 0.38
ATGGAAAC | -0.0981
ACCGTAAA | 0.0865
AGATCCGA | 0.359
